Test results from PubChem BioAssay AID1985 (Southern Research Specialized Biocontainment Screening …, 2009).
About 1,000 (43%) of roughly 2,300 compounds were called active. The set was probably picked from earlier hits. The list shows a part of the results. Measured potencies and affinities stand elsewhere. A number with no mark means an inactive call. The rule behind the calls is not given here.

Assay: PhoP regulon inhibitor project modified counter assay, GFP fluorescence readout, dose response (AID 1985)
Details: S. Typhi, 4 h; series mostly up to 150 µM; inhibition: at the top concentration

Compound	inhibition [%]
COc1cccc(/C=C/C(=O)c2cccc([N+](=O)[O-])c2)c1OC	10.9
CCOC(=O)c1ccc(N2Cc3ccccc3C2=NC(=O)c2cccc([N+](=O)[O-])c2)cc1	-10.3
CC(C(=O)c1ccc2ccccc2c1)N1CCCCC1 (stereo unspecified)	-3.94
CCC(=O)Nc1nnc(-c2ccco2)o1	-4.91
COc1ccccc1C(=O)Nc1nnc(-c2ccc(Cl)cc2)o1	38.2
O=C(Nc1nnc(-c2cccs2)o1)c1cccc(C(F)(F)F)c1	38.8
O=C(Nc1nnc(-c2cccs2)o1)c1cccc(F)c1	-40.7
C=CCn1c(O)c(N=NC(=O)c2cccnc2)c2cc(Br)ccc21	-23
O=C(N/N=C/c1cccc(OCc2ccccc2)c1)c1cccs1	33.8
CCOC(=O)c1ccccc1-n1c(C)cc(C2N=C(N)Nc3nc4ccccc4n32)c1C (stereo unspecified)	20.7
NC1=NC(c2cccc(O)c2)n2c(nc3ccccc32)N1 (stereo unspecified)	-20.6
Cc1cc(C)c(S(=O)(=O)Nc2ccccc2C(=O)OCC(=O)NCc2ccccc2)c(C)c1	20
NC(=O)c1ccsc1NC(=O)c1ccc2c(c1)CCCC2	-18.3
COc1ccc(N2CCN(c3cc(C)c4ccc(O)cc4n3)CC2)cc1	6.15
CCOC(=O)C(CC)Sc1ccc2nnc(-c3cccnc3)n2n1 (stereo unspecified)	8.03
COc1ccc(OC)c(C2=NO[C@@H]3C(=O)N(c4cc(Cl)ccc4OC)C(=O)[C@H]23)c1	17
Fc1cccc(NC(=S)NCc2ccc(Cl)cc2)c1	-3.23
O=[N+]([O-])c1cccnc1S(=O)(=O)c1ccccc1	5.89
CCCCCNc1nc(N2CCCC2)c2c(c1C#N)CCN(C)C2	19

Compound	inhibition [%]
O=C(NCCO)C(=O)c1c(-c2ccc(Cl)cc2)cc2ccccn12	-11.6
COCCn1c(SCC(=O)Nc2nnc(C)s2)nnc1-c1c[nH]c2ccccc12	-7.27
CCCCNC(=O)NS(=O)(=O)c1ccc(C(=O)OC)o1	-19
O=C(COc1ccc(Cl)cc1)Nc1cccc(-c2ccc3nncn3n2)c1	17.3
O=C(Cc1ccccc1)NCC(=O)Nc1cccc(Cl)c1	-7.98
Cc1cccc(NC(=O)CSc2nc3c([nH]c4ccccc43)c(=O)n2C)c1	11.8
Nn1cnnc1SCC(=O)Nc1ccc(C2CCCCC2)cc1	8.77
Cc1ccc(NC(=O)c2cc(NC(=O)CCCC(=O)O)ccc2Cl)cc1Cl	-2.02
Cc1cnc(C(=O)OCC(=O)Nc2cccc(Cl)c2)cn1	1.01
CCCCC(=O)Nc1ccc(F)c(Cl)c1	9.09
CCC(Sc1nc2ccncc2[nH]1)C(=O)Nc1ccc(C)c(Cl)c1 (stereo unspecified)	12.9
CCS(=O)(=O)N1CCN(C2CCC(c3ccccc3)CC2)CC1 (stereo unspecified)	17.6
C[N+]12CN3CN(CN(C3)C1)C2	-32.6
CCOC(=O)c1ccc(NC(=O)CSC(=S)N2CCOCC2)cc1	5.39
CC1CCN(CCC(=O)Nc2ccc(Cl)cc2)CC1	21.7
COCc1[nH]nc2c1C(c1c(F)cccc1Cl)C(C#N)=C(N)O2 (stereo unspecified)	-5.17
CCOC(=O)c1cnn2c1[nH]c(=O)c1ccccc12	29.2
O=C(CCC(=O)Nc1nnc(C2CCCCC2)s1)NCC1CCCO1 (stereo unspecified)	14.5
CCCC1C(c2ccc(OC)cc2)C(C#N)(C#N)C2(C#N)CC1(N)NC2=O (stereo unspecified)	-9.05

Compound	inhibition [%]
COc1ccc(C2CC(=O)N3CN(Cc4ccco4)CSC3=C2C#N)cc1 (stereo unspecified)	5.1
CCOC(=O)c1sc(N)c(C(=O)OC)c1C	-7.16
CC(C)c1cc(C(=O)Nc2ccc3c(c2)OCO3)no1	-33.7
Oc1ccc(C=Nc2ccc3ncccc3c2)c(O)c1	28.7
Cc1oc(/N=C/c2ccc(O)cc2O)c(C#N)c1C	-15.2
Cc1cc(C=O)c(O)cc1O	-34.1
Cc1nc2ccccc2nc1N/N=C/c1ccc(O)cc1O	25.3
Oc1ccc(C=Nc2cccc3ncccc23)c(O)c1	14.6
Oc1ccc(C=NC2CCCCC2)c(O)c1	11.3
CCOc1ccccc1NC1=NC2CS(=O)(=O)CC2S1 (stereo unspecified)	6.45
Cc1ccc(-c2cc(N)nc(-c3ccccc3)c2)cc1	20.1
O=C(CN(C(=O)CNS(=O)(=O)c1ccccc1)C1CCCC1)NCc1ccco1	20.2
COc1cccc(NC(=O)N2CCCC(C(=O)Nc3ccccc3OC)C2)c1 (stereo unspecified)	-17.7
CCN1CCN(c2cc(C)c3cc(NC(=S)N4CCN(c5ccccc5F)CC4)ccc3n2)CC1	-5.31
COc1ccccc1NC(=O)CN1CCN(c2ccccc2)CC1	11.5
O=S(=O)(Nc1cccc(-c2cn3c(n2)SCC3)c1)c1ccc(F)cc1F	-3.71
CC(=O)c1ccc(OC(=O)c2cc3ccccc3oc2=O)cc1	-13
NC(=O)Oc1cccc(OC(N)=O)c1	36.5
